KB-V1 MDR tox: KB-V1 MDR subline cytotoxicity; KB-V1 MDR cells viability, CellTiter-Glo, 72 h; Potency, µM (titrated, usually from 46.1 µM), hits mostly cytotoxic; 400,000 tested, 3.4% active; also: nearly all actives have a fitted effect of over 60% in size
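Luminescent ATP read-out (CellTiter-Glo, 10 min) measures survival of drug-selected KB-V1 MDR cells after 72 h, 37 degrees C compound exposure. Medium: phenol-red-free DMEM, 10% FBS. Values from fitted concentration-response curves.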
Giardia kill: Giardia lamblia killing; AID 540267; Giardia lamblia trophozoite viability; activity change, % at 7.66 µM, hits read low; 340,000 tested, 0.15% active; in the data active = activity change below about -80%; inconclusive = between about -30% and that limit;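 also: parasites exposed to compound for two days anaerobically before the ATP read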
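Trophozoite viability was measured as ATP-dependent luminescence, read 15-30 min after reagent addition. Before that, parasites at 100 cells/well were exposed to compounds for 48 h, anaerobically, at 37 deg C.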
KB-3-1 cytotox: KB-3-1 parental cell cytotoxicity | Potency, µM (doses to about 46.1 µM), hits mostly cytotoxic | 400,000 tested, 1.4% active | KB-3-1 viability, CellTiter-Glo ATP luminescence, 72 h; also: nearly all actives have a fitted effect of over 60% in size
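Using CellTiter-Glo luminescence, growth of non-resistant KB-3-1 adenocarcinoma cells is assessed 72 h after pin-tool compound addition at 37 °C. Normalized responses across the concentration series yield fitted curves.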
Nrf2 inh: blocks Nrf2 signaling; AID 504444; 360,000 tested, 2.1% active; Potency, µM (highest dose often 46 µM), hits mostly inhibitors; A549 ARE-Fluc reporter, luciferase luminescence, 18-24 h; also: nearly all actives have a fitted effect of over 60% in size
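Two sequential reads on A549 ARE_Fluc cells exposed to compound for 18-24 h: a CellTiter-Fluor fluorescence read for viability, then a luciferase luminescence read for Nrf2/ARE activity.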
A549 tox: counter-screen for Nrf2 inhibitors: cytotoxicity in A549 cells; A549 ARE-Fluc cells, CellTiter-Fluor viability, 18-24 h; Potency, µM (top dose mostly 46 µM), actives largely listed as inhibitors; 390,000 tested, 0.16% active
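A549 ARE_Fluc cells in 5% FBS OPTI-MEM were exposed to compounds in concentration-response for 18-24 h at 37 deg C. Viability was read by CellTiter-Fluor fluorescence (Ex 405/Em 525) after 30 min, before the luciferase read.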
PI4K2A block: PI4K2A (human) kinase inhibition; Q9BTU6; purified PI4K2A, ADP-Glo luminescence, 1 h; hits give low values; activity change, negative = inhibition, % at 76.9 µM; 420,000 tested, 0.13% active; AID 1346378; in the data active = activity change below about -50%; inconclusive = mostly about -30% to -49%
Target sequence (Q9BTU6 whole entry, looked up): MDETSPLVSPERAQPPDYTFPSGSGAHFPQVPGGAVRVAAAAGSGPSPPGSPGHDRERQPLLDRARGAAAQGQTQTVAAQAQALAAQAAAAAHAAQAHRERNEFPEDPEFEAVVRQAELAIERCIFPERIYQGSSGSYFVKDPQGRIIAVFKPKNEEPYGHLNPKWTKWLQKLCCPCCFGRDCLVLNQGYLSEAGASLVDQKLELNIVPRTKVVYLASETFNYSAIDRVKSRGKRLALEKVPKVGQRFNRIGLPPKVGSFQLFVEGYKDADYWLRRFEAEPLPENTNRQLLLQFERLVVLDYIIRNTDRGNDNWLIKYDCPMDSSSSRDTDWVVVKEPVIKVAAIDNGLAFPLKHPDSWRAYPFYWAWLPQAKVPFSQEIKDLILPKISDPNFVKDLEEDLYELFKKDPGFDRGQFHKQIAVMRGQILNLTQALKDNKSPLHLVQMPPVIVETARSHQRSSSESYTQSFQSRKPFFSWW
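PI4K2A activity was measured by ADP-Glo luminescence: enzyme (4 ug/mL stock) and phosphatidylinositol (1.2 mM stock) in Tris pH 7.5/MgCl2/EGTA/Triton X-100 buffer were reacted with ATP (300 microM stock) for one hour at ambient temperature.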
Hits are given with their value; n = inactive; u = inconclusive; x = not tested or not shown. Rows were chosen to be rich in hits. Some 5.7% of all compounds tested hit in one or more screens of this group. Unless noted, calls follow the shape of the dose curve; as a rule, active = well fitted curve in the direction sought with a large enough effect; inconclusive = small, poorly fitted or top-dose-only effect, or another doubt; inactive = no such curve, though single readings can be large; an effect the other way counts as inactive or inconclusive.

SMILES	KB-V1 MDR tox	Giardia kill	KB-3-1 cytotox	Nrf2 inh	A549 tox	PI4K2A block
COc1cccc(NC(=O)CSc2nc3ccc(NC(=O)c4cccs4)cc3s2)c1	n	x	n	u	n	n
COc1ccc(NC(=O)CCCn2c(=O)c3sccc3n(Cc3ccccc3)c2=O)cc1	n	n	n	u	n	n
Cc1ccc(S(=O)(=O)Oc2ccccc2N2C(=O)C3CC=CCC3C2=O)cc1 (centres undefined)	8.2µM	n	n	u	n	n
CN(CC(=O)Nc1c(Cl)cccc1Cl)C(=O)Cc1ccsc1	n	n	n	n	n	n
Cc1cccc(Cn2cc(COC(=O)N(C)Cc3ccccc3)nn2)c1	x	x	x	x	x	n
CCOC(=O)N1CCN(C(=O)c2ccc(CSc3ccc(Cl)cc3)cc2)CC1	n	n	n	18µM	n	n
CCOc1cc(NC(=O)c2ccco2)c(OCC)cc1NC(=O)c1ccco1	n	n	n	n	n	n
CC(C)(C)c1ccc(-c2nc(C=O)c3ccccn23)cc1	16µM	n	n	u	n	n
Oc1ccc(Br)cc1/C=N/n1cnc2ccccc21	14.6µM	n	n	u	n	n
N#CN1CCC(NC(=O)c2cccc(C(F)(F)F)c2)CC1	x	x	x	n	n	x
CN(c1ccccc1)S(=O)(=O)c1cc(C(=O)N2CCN(c3ccccn3)CC2)ccc1Cl	23.1µM	n	u	u	n	n
CCOC(=O)c1c(NC(=O)CSc2nnc(Cc3ccccc3)o2)sc(C(C)=O)c1C	18.4µM	n	n	n	n	n
C/C(=N\N=C(/N)c1nonc1N)c1ccc2c(c1)OCO2	1.5µM	n	6.5µM	u	n	n
COc1ccc(S(=O)(=O)N2Cc3ccccc3CC2C(=O)Nc2nccs2)cc1 (centres undefined)	20.6µM	n	n	n	n	n
COC(=O)/C(N=Nc1cccc(C(F)(F)F)c1)=C(\C)O	5.8µM	n	u	n	n	n
CCNC(=S)N(Cc1ccccc1)Cc1nc2ccccc2c(=O)[nH]1	20.6µM	n	n	u	n	n
O=C(Cn1cc(S(=O)(=O)Cc2ccc(F)cc2)c2ccccc21)NCCc1ccccc1	n	x	n	n	n	n
COc1ccc(-n2c(SCC#N)nnc2-c2ccc(NS(=O)(=O)c3ccc(C)cc3)cc2)cc1	u	n	n	10µM	n	n
COc1ccc(N2CCN(C(=O)c3cccc(N4C(=O)C5C6C=CC(C6)C5C4=O)c3)CC2)cc1 (centres undefined)	n	n	n	n	n	n
Cc1cccc(N2CCN(C(=O)c3ccncc3)CC2)c1C	5.8µM	n	10µM	n	u	n
Nc1nnnn1/N=C/c1ccc(O)cc1	n	n	n	n	n	n
CN(Cc1cccs1)C(=O)c1ccc(S(=O)(=O)N2CCCCC2)cc1	u	n	n	n	n	n
Cc1nc(Nc2ccc(S(=O)(=O)N3CCCCC3C)cc2)c2nnn(Cc3ccccc3)c2n1 (centres undefined)	2.3µM	n	16µM	u	n	n
COc1ccc(NC(=O)CCCn2nc(C)c3sc4ccccc4c3c2=O)cc1	n	x	n	u	n	n
CCCOc1ccc(C(=O)Nc2cccnc2)cc1	n	n	n	n	n	n
SMILES	KB-V1 MDR tox	Giardia kill	KB-3-1 cytotox	Nrf2 inh	A549 tox	PI4K2A block
CCOC(=O)N1CCN(C(=O)COc2cccc3c2CCN(Cc2ccccc2C)C3=O)CC1	u	n	n	n	n	n
CCC1CCCCN1Cc1nc2c(c(=O)n(C)c(=O)n2C)n1Cc1c(F)cccc1Cl (centres undefined)	n	n	n	n	n	x
Cc1ccc(N=C2NC(=O)/C(=C\c3ccsc3)S2)c(C)c1	18.4µM	n	n	n	n	n
CSc1cccc(NC(=O)C2CCN(S(=O)(=O)c3ccc4c(c3)NC(=O)CO4)CC2)c1	n	n	n	23µM	n	n
O=C(/C=C/c1cccc(Cl)c1)Nc1cccc([S+](=O)([O-])Nc2ccccc2F)c1	n	x	n	x	x	x
CCCC(=O)NC(c1ccc(N(C)C)cc1)c1c(O)ccc2ccccc12 (centres undefined)	15µM	n	n	n	n	n
Cc1cc(OC(C)C(=O)N(Cc2ccco2)Cc2ccco2)cc(C)c1Cl (centres undefined)	x	x	x	n	n	n
Cc1cccc(-c2cc3nc4c(c(N5CCCC(O)C5)n3n2)CCC4)c1 (centres undefined)	u	n	n	u	n	n
O=C(CSc1nnc(-c2ccccc2)n1-c1ccc(Cl)cc1)c1ccc(Cl)cc1	x	x	x	x	x	n
O=C(c1ccc([N+](=O)[O-])cc1)N1CCN(Cc2ccccc2)CC1	n	n	n	n	n	n
CCN1CCN(S(=O)(=O)c2ccc(Cl)c(C(=O)N(C)Cc3cccs3)c2)CC1	u	n	n	n	n	n
COc1ccccc1N1CCN(C2CCCC(C)C2)CC1 (centres undefined)	n	n	n	n	n	n
COc1cc(C(=O)OCC(C)=O)cc(NC(=O)c2ccco2)c1OC	n	n	n	u	n	n
Cc1ccc(/C=C/C(=O)N2CCN(Cc3ccccc3)CC2)o1	13µM	n	n	n	n	n
Cc1cc(C)cc(Nc2c3c(nc4ncnn24)CCC3)c1	2.1µM	n	n	n	n	n
FC(F)(F)c1cccc(N2CCN(C(=S)NCC3CCCO3)CC2)c1 (centres undefined)	n	n	u	13µM	u	n
Cc1cc(-c2ccc(S(=O)(=O)Nc3cc(Cl)ccc3C)s2)on1	u	x	u	n	n	n
COc1cccc(C(=O)Nc2ccc3c(cc2=O)[C@@H](NC(C)=O)CCc2cc(OC)c(OC)c(OC)c2-3)c1	n	n	2.9µM	u	u	n
Cc1ccccc1C(=O)Oc1cc(N)n(S(=O)(=O)c2ccccc2)n1	n	n	n	7.3µM	n	n
N#Cc1c(-n2cccc2/C=N/O)sc2c1CCCC2	23µM	n	n	n	n	n
CCCCOCCCNC(=O)C[C@@H]1C(=O)N(Cc2ccc(OC)cc2)/C2=C/CCCCC[C@@]21C(=O)OCC	x	x	x	x	x	n
CCN(CC)c1nc(Nc2ccccc2)nc(Oc2ccc(=O)n(C)n2)n1	6.5µM	n	u	n	n	n
O=S(=O)(c1ccc(Cl)cc1)N1CCN=C1SCc1cccnc1	u	n	n	n	n	n
COCC(C)NC(=O)c1noc2c1CCc1cc(OC)ccc1-2 (centres undefined)	16µM	n	n	n	n	n
COc1ccc(C2CC(=O)c3cnc(N4CCN(Cc5ccccc5)CC4)nc3C2)cc1 (centres undefined)	n	n	n	u	n	n
